Experimental data: ChEMBL document CHEMBL1961873, “Compounds: GSK PKIS; Assays: Nanosyn kinase panel” (2012)

What was measured:
[1] = target: Protein kinase C gamma type (Homo sapiens) (UniProt P05129); conditions: at 1 µM;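 further: each value is an averaged percent inhibition of the enzyme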
[2] = target: T1, Protein kinase C iota type (Homo sapiens) (UniProt P41743); conditions: at 0.1 µM
T1 sequence (whole entry): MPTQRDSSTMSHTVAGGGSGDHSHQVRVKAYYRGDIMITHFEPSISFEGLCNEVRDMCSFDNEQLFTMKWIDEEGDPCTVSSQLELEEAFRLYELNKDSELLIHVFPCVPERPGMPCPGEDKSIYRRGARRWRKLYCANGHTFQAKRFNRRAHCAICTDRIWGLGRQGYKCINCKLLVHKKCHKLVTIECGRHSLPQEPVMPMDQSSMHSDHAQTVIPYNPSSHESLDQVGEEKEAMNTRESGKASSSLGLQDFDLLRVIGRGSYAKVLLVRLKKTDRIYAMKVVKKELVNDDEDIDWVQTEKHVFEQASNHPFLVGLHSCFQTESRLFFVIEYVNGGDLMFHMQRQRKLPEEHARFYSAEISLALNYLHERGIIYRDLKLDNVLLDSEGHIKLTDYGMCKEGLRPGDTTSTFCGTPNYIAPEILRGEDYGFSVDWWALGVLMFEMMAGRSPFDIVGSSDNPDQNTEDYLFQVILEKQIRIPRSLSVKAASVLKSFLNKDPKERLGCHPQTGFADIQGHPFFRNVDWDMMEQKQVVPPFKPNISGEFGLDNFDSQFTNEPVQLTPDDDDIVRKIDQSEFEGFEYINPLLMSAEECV

[3] = target: T1, Protein kinase C iota type (Homo sapiens); conditions: at 1 µM
[4] = target: Protein kinase C theta type (Homo sapiens) (UniProt Q04759); conditions: at 0.1 µM
[5] = target: Protein kinase C theta type (Homo sapiens) (UniProt Q04759); conditions: at 1 µM
[6] = target: Protein kinase C beta type (Homo sapiens) (UniProt P05771); conditions: at 0.1 µM
[7] = target: Protein kinase C beta type (Homo sapiens) (UniProt P05771); conditions: at 1 µM
[8] = target: T2, Serine/threonine-protein kinase D1 (Homo sapiens) (UniProt Q15139); conditions: at 0.1 µM
T2 sequence (whole entry): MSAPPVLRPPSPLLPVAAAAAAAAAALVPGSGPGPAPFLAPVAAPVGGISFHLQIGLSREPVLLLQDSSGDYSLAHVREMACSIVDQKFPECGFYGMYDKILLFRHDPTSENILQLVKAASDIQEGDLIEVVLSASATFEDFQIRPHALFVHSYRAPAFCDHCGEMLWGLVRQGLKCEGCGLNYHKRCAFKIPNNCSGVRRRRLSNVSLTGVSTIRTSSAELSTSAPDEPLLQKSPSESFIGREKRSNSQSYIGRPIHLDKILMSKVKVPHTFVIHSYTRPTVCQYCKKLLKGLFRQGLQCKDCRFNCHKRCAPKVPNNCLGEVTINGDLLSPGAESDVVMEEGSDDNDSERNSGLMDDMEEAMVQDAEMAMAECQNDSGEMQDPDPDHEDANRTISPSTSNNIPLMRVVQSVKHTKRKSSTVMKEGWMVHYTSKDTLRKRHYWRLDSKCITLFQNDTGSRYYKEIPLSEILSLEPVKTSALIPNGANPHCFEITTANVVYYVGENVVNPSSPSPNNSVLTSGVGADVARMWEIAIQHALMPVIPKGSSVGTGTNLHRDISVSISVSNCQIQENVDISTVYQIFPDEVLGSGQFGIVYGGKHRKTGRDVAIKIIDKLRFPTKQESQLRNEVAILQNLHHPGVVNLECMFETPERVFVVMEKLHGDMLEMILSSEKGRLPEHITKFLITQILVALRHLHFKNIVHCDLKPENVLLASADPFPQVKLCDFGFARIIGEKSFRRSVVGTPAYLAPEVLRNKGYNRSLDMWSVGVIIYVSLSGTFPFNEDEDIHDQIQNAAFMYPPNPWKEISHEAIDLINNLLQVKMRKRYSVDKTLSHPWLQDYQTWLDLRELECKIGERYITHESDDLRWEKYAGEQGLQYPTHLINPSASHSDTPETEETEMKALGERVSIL

[9] = target: T2, Serine/threonine-protein kinase D1 (Homo sapiens); conditions: at 1 µM
[10] = target: T3, Serine/threonine-protein kinase D2 (Homo sapiens) (UniProt Q9BZL6); conditions: at 0.1 µM
T3 sequence (whole entry): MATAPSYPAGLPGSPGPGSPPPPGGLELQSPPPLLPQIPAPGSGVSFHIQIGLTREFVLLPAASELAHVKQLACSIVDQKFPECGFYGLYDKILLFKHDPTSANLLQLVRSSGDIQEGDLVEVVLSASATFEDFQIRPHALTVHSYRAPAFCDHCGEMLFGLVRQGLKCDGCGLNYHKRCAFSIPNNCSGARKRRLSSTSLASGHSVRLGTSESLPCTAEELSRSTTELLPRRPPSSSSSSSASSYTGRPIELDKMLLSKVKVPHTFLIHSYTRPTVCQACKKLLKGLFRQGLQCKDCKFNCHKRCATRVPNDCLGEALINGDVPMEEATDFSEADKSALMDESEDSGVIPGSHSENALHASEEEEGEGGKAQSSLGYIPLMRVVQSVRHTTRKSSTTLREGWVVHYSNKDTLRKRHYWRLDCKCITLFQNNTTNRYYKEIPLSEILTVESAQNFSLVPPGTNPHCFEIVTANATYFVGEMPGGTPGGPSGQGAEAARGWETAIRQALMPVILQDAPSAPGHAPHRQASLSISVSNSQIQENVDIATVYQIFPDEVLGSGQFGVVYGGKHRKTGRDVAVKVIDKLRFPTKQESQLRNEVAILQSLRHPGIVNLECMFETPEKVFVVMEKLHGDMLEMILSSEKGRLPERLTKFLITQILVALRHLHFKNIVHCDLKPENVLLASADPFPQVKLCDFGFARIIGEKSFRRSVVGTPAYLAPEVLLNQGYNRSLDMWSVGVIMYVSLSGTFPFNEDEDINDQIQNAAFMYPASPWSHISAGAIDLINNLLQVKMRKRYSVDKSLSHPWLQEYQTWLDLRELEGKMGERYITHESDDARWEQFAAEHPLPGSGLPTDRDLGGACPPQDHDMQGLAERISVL

[11] = target: T3, Serine/threonine-protein kinase D2 (Homo sapiens); conditions: at 1 µM
[12] = target: T4, Serine/threonine-protein kinase D3 (Homo sapiens) (UniProt O94806); conditions: at 0.1 µM
T4 sequence (whole entry): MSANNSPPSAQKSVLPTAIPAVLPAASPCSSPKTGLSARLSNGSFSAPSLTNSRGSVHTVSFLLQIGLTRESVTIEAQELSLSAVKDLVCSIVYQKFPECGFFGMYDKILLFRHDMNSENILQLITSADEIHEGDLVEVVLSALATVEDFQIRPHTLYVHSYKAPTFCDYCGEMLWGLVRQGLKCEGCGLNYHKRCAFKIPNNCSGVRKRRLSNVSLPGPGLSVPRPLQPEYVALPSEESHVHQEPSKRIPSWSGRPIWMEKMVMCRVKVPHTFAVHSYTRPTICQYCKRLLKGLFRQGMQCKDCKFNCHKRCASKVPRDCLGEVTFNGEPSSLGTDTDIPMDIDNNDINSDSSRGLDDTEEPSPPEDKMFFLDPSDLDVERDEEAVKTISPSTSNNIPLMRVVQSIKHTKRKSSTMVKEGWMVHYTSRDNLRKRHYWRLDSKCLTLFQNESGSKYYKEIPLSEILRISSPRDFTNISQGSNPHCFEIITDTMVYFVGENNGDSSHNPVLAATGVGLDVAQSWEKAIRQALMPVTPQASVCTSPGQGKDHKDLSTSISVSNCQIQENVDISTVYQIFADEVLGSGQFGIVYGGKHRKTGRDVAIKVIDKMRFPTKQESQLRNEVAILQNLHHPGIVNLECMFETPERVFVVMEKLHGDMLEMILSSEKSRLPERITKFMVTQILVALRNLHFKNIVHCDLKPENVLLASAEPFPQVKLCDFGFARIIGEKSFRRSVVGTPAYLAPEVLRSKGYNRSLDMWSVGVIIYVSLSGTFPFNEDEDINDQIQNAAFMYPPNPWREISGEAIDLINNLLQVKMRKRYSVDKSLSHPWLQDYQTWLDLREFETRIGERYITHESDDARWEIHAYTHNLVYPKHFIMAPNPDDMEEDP

[13] = target: T4, Serine/threonine-protein kinase D3 (Homo sapiens); conditions: at 1 µM
[14] = target: T5, cGMP-dependent protein kinase 1 (Homo sapiens) (UniProt Q13976); conditions: at 0.1 µM
T5 sequence (whole entry): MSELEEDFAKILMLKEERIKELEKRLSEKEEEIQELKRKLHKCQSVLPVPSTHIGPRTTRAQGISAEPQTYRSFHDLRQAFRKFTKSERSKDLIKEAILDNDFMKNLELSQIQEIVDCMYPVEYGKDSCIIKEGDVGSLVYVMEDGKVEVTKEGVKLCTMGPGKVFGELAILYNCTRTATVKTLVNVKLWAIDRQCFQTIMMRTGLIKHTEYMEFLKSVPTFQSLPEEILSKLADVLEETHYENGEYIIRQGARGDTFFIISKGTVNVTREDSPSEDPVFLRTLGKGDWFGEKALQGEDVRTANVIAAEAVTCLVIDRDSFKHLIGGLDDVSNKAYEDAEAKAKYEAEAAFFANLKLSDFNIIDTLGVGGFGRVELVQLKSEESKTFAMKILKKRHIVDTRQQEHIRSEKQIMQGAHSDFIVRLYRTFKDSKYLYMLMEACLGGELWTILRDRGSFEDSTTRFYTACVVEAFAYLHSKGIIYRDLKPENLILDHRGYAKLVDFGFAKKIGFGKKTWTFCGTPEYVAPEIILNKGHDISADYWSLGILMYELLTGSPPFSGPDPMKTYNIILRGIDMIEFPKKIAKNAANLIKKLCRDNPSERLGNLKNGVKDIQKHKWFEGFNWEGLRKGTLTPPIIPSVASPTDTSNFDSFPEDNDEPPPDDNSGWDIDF

[15] = target: T5, cGMP-dependent protein kinase 1 (Homo sapiens); conditions: at 1 µM
[16] = target: T6, cGMP-dependent protein kinase 2 (Homo sapiens) (UniProt Q13237); conditions: at 0.1 µM
T6 sequence (whole entry): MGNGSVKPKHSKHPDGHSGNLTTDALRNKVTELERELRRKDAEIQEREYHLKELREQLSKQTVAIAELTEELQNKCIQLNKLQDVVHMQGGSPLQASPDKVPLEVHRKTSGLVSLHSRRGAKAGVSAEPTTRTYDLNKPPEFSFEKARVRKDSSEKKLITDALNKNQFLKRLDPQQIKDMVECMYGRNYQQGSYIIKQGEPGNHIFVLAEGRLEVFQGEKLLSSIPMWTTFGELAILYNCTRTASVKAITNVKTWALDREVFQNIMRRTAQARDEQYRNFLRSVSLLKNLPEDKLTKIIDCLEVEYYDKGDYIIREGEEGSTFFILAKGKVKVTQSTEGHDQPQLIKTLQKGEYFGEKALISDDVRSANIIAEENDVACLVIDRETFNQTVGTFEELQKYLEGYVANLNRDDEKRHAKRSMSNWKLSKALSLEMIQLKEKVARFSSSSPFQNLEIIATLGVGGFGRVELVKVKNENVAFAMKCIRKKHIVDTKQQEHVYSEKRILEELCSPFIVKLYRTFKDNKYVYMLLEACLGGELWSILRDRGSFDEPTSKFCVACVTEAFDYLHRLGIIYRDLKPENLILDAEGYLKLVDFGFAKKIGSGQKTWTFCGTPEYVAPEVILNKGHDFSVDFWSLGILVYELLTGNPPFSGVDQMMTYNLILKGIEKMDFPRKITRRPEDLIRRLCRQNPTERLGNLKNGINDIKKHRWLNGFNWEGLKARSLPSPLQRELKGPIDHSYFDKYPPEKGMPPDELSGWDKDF

[17] = target: T6, cGMP-dependent protein kinase 2 (Homo sapiens); conditions: at 1 µM
[18] = target: T7, cAMP-dependent protein kinase catalytic subunit PRKX (Homo sapiens) (UniProt P51817); conditions: at 0.1 µM
T7 sequence (whole entry): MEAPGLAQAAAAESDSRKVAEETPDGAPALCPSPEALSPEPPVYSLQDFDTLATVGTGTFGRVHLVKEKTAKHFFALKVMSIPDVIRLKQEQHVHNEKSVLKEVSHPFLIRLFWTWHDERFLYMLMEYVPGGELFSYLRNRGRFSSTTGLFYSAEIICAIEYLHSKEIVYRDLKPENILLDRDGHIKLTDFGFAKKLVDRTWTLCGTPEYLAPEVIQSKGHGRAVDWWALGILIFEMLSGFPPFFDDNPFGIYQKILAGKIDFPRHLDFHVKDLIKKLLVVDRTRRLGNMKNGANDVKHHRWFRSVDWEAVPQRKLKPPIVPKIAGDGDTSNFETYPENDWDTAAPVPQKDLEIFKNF

[19] = target: T7, cAMP-dependent protein kinase catalytic subunit PRKX (Homo sapiens); conditions: at 1 µM
[20] = target: Rho-associated protein kinase 1 (Homo sapiens) (UniProt Q13464); conditions: at 0.1 µM;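 further: values are mean percent inhibition of ROCK1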
Rho-associated protein kinase 1 (Homo sapiens), sequence (Q13464 2-1354 limits assumed): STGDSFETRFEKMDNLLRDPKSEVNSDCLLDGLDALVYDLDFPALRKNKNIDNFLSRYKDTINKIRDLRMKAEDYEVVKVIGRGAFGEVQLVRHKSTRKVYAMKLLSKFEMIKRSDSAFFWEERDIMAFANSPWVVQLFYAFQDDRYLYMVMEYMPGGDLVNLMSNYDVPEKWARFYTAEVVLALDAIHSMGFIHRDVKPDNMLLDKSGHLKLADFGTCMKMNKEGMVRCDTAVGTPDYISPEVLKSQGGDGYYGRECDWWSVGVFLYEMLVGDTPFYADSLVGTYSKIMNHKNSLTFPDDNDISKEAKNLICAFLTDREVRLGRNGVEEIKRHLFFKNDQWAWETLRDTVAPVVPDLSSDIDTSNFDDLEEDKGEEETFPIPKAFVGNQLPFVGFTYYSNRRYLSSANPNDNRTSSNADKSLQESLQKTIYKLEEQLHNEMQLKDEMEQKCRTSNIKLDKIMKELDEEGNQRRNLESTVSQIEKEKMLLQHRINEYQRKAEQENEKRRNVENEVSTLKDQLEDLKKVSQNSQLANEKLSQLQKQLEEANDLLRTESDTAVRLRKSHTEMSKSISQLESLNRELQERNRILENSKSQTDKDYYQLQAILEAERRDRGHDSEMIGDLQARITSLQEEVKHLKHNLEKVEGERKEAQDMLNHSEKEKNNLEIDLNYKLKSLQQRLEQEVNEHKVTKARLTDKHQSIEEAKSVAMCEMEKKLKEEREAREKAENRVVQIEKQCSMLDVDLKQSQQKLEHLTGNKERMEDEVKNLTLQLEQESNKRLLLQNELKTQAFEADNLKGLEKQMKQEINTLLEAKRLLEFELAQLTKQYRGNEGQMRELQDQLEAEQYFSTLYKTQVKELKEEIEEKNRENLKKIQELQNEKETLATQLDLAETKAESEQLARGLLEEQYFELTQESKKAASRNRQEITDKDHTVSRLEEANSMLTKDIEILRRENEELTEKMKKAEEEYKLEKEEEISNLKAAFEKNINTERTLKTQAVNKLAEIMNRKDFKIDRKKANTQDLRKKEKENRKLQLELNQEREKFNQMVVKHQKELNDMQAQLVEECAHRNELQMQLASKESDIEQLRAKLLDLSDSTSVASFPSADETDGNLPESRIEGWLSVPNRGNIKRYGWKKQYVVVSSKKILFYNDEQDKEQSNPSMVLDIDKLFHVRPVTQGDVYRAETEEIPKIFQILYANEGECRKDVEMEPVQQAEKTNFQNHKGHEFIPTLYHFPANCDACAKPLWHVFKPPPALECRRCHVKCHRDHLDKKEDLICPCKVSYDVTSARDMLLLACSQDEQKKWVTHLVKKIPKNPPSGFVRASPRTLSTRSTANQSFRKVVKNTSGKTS

Protein kinase C beta type (Homo sapiens), sequence (P05771 2-671 limits assumed): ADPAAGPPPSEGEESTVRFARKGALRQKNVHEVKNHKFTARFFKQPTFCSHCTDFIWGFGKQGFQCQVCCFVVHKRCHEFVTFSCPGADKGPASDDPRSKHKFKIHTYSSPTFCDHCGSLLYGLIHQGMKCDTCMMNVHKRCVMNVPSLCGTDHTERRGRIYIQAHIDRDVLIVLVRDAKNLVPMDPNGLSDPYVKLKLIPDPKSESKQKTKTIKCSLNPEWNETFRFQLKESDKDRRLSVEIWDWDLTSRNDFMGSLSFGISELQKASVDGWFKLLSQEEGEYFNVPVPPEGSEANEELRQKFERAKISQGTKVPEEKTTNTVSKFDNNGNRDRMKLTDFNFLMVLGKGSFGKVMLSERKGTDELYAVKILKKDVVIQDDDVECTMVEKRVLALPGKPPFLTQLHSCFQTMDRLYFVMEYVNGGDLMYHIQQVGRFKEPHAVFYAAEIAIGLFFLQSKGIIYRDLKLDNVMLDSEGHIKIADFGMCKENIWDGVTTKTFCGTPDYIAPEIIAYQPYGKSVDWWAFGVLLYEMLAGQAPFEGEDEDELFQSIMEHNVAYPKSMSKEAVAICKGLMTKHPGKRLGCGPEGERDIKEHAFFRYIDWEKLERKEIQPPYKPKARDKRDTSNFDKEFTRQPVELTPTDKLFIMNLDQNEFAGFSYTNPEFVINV
Protein kinase C theta type (Homo sapiens), sequence (Q04759 whole entry, looked up): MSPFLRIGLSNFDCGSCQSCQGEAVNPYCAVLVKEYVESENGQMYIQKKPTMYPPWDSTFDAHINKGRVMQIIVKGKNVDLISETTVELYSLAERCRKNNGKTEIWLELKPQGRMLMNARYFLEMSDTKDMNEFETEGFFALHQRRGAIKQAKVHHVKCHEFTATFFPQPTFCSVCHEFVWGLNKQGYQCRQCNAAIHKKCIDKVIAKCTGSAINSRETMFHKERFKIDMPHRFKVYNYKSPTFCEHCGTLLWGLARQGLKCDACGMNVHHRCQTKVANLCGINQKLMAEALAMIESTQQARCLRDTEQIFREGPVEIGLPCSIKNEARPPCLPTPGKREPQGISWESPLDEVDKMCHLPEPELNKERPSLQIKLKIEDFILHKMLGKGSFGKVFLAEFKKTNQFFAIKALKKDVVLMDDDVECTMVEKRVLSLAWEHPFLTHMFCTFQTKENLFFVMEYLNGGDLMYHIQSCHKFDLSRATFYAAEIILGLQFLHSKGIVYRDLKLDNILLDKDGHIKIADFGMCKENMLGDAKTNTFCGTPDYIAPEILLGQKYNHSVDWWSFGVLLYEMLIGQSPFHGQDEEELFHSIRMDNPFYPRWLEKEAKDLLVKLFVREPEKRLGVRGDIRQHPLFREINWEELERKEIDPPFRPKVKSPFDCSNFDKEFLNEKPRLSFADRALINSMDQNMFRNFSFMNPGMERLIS

SMILES | inhibition [1] [%] | inhibition [2] [%] | inhibition [3] [%] | inhibition [4] [%] | inhibition [5] [%] | inhibition [6] [%] | inhibition [7] [%] | inhibition [8] [%] | inhibition [9] [%] | inhibition [10] [%] | inhibition [11] [%] | inhibition [12] [%] | inhibition [13] [%] | inhibition [14] [%] | inhibition [15] [%] | inhibition [16] [%] | inhibition [17] [%] | inhibition [18] [%] | inhibition [19] [%] | inhibition [20] [%]
N#Cc1cccc(Nc2nccc(-c3cnn4ncccc34)n2)c1 | 31.2 | 0.78 | 1.84 | 3.95 | 14.2 | 6.33 | 30.2 | 7.68 | 49.5 | 7.36 | 46.8 | 10.5 | 54.9 | 10.8 | 50.2 | 4.14 | 25.9 | 1.47 | 2.66 | 1.39
O=S(=O)(CCOCc1ccc(-c2ccc3ncnc(Nc4ccc(OCc5cccc(F)c5)c(Cl)c4)c3c2)o1)c1ccccc1 | 1.98 | 0.8 | 0.31 | 0.62 | 0.48 | 0.96 | 1.53 | 1.15 | 2.02 | 1.72 | 2.14 | 1.07 | 1.96 | 1.36 | 2.37 | 1.18 | 2.63 | 1.21 | 1.09 | 1.34
COC(=O)Nc1nc2cc(Oc3ccc(NC(=O)Nc4cccc(Br)c4)cc3)ccc2[nH]1 | 0.29 | 1.23 | 0.06 | 1.7 | 1.69 | 0.71 | 2.06 | 2.15 | 4.31 | 4.58 | 4.58 | 2.07 | 3.88 | 1.83 | 2.02 | 0.8 | 2.14 | 1.95 | 1.14 | 2.54
COc1cc2ncn(-c3cc(OCc4ccccc4S(C)(=O)=O)c(C#N)s3)c2cc1OC | 6.46 | 2.06 | 3.79 | 2.44 | 3.61 | 1.55 | 4.05 | 2.92 | 5.45 | 3.97 | 4.79 | 4.75 | 5.43 | 4.3 | 5.27 | 3.46 | 5.2 | 1.34 | 2.89 | 3.62
